Data: PubChem BioAssay

The molecules below were run on Human papillomavirus type 1a protein E7 (residues 44-93) (assay: small molecules binding HPV E7 44-93 – biochemical, small-molecule microarray, residues 44-93, 635 nm fluorescence, primary screen (AID 1108;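 also: E7 fragment applied at 1 µg/mL in TBST for 1 h at 4 C; score combines spot fluorescence with its signal to noise ratio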)). Conditions: fluorescence 635 nm, higher = more signal.

Structure (SMILES) | composite z-score
O=C1C2C=CC(C(O)Cc3ccccc3)N(Nc3ccc([N+](=O)[O-])cc3)C2C(=O)N1c1ccccc1 (stereo not given) | 0.508
CC(C)C[C@@H]1NC(=O)[C@H](CC(C)C)NC(=O)[C@@]23C(=O)N[C@@H](Cc4ccccc4)C2[C@H](C)[C@@]2(C)O[C@H]2C3/C=C/CC/C=C/CNC1=O (stereo not given in full) | 1.34
COC(=O)[C@@]1(Cc2ccccc2CN=[N+]=[N-])N=C(c2ccc(OCCCO)cc2)O[C@H]1c1ccccc1N=[N+]=[N-] | 1.02
CCOC(=O)C[C@H]1[C@H](OC(=O)Cc2ccc3c(c2)OCO3)[C@@H](NC(=O)c2ccc3ccccc3c2)c2cc(OCCCO)ccc2N1C(=O)Cc1ccc(OC)cc1 | 1.01
C[N+](C)(C)CCCCNC(=O)[C@H]1C[C@H]2C(=O)NCC(=O)N2[C@H]1c1cccc(OCCO)c1 | 0.296
C=C(/C(=C/C[C@@H](OC(=O)c1ccncc1)c1ccc(CO)o1)c1cnc2ccccc2c1)C(C)C | -1.09
CCCNC(=O)[C@@]1(Sc2ccc(C)cc2)CC(=O)N(Cc2ccccc2Cl)[C@@H]1c1ccc(CO)cc1 | 0.658
COC(=O)Cn1c(C(=O)N2CCCC2)cc2c1C[C@H]1CN(C(=O)c3ccccc3)[C@@](Cc3ccccc3)(C(=O)OC)[C@@H]21 | 0.225
NC(=O)NCC#Cc1ccc2c(c1)[C@]1(C(=O)N2)[C@H](C(=O)N2CCCCCCC2)[C@H]2C(=O)O[C@H](c3ccccc3)[C@H](c3ccccc3)N2[C@@H]1c1ccccc1OCCO | 1.37
Cc1ccc(S[C@]2(C(=O)NCCCN(C)C)CC(=O)N(C3CCCCC3)[C@@H]2c2ccc(CO)cc2I)cc1 | -1.32
